# A selection: hits, their analogues and other compounds. The true share with any hit is near 22%.
# CYP2C19 inh = inhibitors of human CYP2C19; AID 778; P33261; CYP2C19 Supersomes, luciferin-H EGE luminescence, 30 min; 21% of 96,000 active; inhibition, % at 5 µM;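 active = CYP2C19 inhibition above a set limit at 5 µM in the primary screen, cut at about 50% in these data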;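 also: plate controls were negative control wells for no effect and 2.5 mM tranylcypromine positive control for full effect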
# Measles CPE = protection of cells from measles virus; Measles virus-infected cells, CPE protection, absorbance; 1.5% of 140,000 active; protection (pct of control), % at 4 µM; AID 841; in the data active = protection mostly above about 24%, no sharp cut-off; inactive = mostly below about 26%
# CYP2C19 activ = increases human CYP2C19 enzyme activity; recombinant CYP2C19, luciferin-H EGE luminescence; hits give high values; 0 = fully inhibited enzyme, 1 = untreated enzyme; activation factor at 5 µM; 96,000 tested, under 10 active; AID 1025;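 active = activation factor of at least 2 at 5 µM in the primary screen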;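 also: 0 = wells with 2.5 mM tranylcypromine and 1 = vehicle-only wells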
# CYP2C9 inh = blocks human cytochrome P450 2C9; 20% of 96,000 active; CYP2C9 Supersomes, luciferin-H conversion, luminescence; inhibition, % at 5 µM;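 active = blocking of liver enzyme CYP2C9 beyond about 50% at 5 µM, limit read from the data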
# Target sequence (P11712 whole entry, looked up): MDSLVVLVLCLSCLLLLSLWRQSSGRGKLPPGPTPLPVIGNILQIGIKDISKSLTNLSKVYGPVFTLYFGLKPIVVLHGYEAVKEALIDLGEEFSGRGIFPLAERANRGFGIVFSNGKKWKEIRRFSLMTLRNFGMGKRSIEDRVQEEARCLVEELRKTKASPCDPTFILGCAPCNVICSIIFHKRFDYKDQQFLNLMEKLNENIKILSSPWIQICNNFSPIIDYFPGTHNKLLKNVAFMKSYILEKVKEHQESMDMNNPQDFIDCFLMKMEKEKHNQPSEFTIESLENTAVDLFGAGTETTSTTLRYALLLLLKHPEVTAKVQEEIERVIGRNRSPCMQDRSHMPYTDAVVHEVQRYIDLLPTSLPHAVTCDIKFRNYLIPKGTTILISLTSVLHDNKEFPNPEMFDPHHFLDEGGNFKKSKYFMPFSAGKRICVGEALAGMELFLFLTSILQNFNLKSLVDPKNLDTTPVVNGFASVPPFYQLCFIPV
# CYP2C9 activ = CYP2C9 (human) activation. P11712. activation factor at 5 µM. 1.4% of 96,000 active. AID 1024. recombinant CYP2C9, luciferin-H conversion, luminescence; hits give high values; factor 1 = untreated enzyme, 0 = blocked;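 active = activation factor of 2 or more for CYP2C9 at a 5 µM dose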;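 also: 0 = sulfaphenazole-blocked wells and 1 = vehicle-only wells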
# Numbers without * were called inactive; . = not tested or not shown.
SMILES,CYP2C19 inh,Measles CPE,CYP2C19 activ,CYP2C9 inh,CYP2C9 activ
O=C(NCCCN=C1NS(=O)(=O)c2ccccc21)c1ccncc1,22,40,0.8,80*,0.2
CC1Oc2ccccc2N(CC(=O)N2CCCc3ccccc32)C1=O (stereo not drawn),44,20,0.6,33,0.7
Nc1nonc1C(=O)NCCNCc1cc(Br)ccc1OCc1ccc(F)cc1,35,3,0.7,25,0.8
COc1cccc(C(C#N)N2CCOCC2)c1 (stereo not drawn),78*,5,0.2,-2,1
COc1ccc(C=NC(CO)C(O)c2ccc([N+](=O)[O-])cc2)cc1 (stereo not drawn),27,3,0.7,-4,1
CCCCC(=O)NC(Nc1sc2c(c1C(N)=O)CCCC2)(C(=O)OCC)C(F)(F)F (stereo not drawn),.,14,.,.,.
CCC(C)(C)NC(=O)C(c1ccc(F)cc1)N(Cc1ccco1)C(=O)c1snc(C(N)=O)c1N (stereo not drawn),-3,4,1,-6,1.1
O=C(NCc1cccs1)c1cc2c(s1)CCCC2,64*,1,0.4,52*,0.5
O=C(CN(Cc1ccccc1)S(=O)(=O)c1ccc2c(c1)OCCO2)N/N=C/c1cccc(Br)c1,.,10,.,.,.
CCn1cc(/C=N\NC(=O)COc2cccc(C)c2C)c(C)n1,.,4,.,.,.
Cc1ccc(-c2cc(-c3cccc(F)c3)n[nH]2)c(O)c1,26,25,0.7,70*,0.3
Cc1cccc(-n2c(C)cc(/C=N/NC(=O)c3ccc(CN4CCOCC4)cc3)c2C)c1,40,7,0.6,77*,0.2
O=c1cc(NS(=O)(=O)c2ccccc2)nc(SCc2c(Cl)cccc2Cl)[nH]1,.,8,.,.,.
O=[N+]([O-])c1ccc(O)c(NC(=S)Nc2ccccc2)c1,56*,20,0.4,91*,0.1
NC(=O)NC(c1ccccc1)c1ccccc1F (stereo not drawn),72*,9,0.3,6,0.9
COc1ccc(NC(=O)C2=C(C)C(=O)OC23CCC(C)CC3)c(OC)c1 (stereo not drawn),87*,3,0.1,77*,0.2
CN(CC(=O)NC1CCCCCC1)S(=O)(=O)c1ccccc1,45,8,0.6,21,0.8
CC1Cc2ccccc2N1S(=O)(=O)c1cnc[nH]1 (stereo not drawn),92*,20,0.1,98*,0
O=C(c1ccccc1-n1cccc1)N1N=C(C(F)F)CC1(O)C(F)F (stereo not drawn),.,7,.,.,.
CC1Cc2ccccc2N1C(=O)c1ccc2c(c1)nnn2C (stereo not drawn),49,19,0.5,-66,1.7
Cc1ccc(CSc2nc3ncccc3[nH]2)cc1,76*,6,0.2,56*,0.4
CCOC(=O)C(NC(=O)C1CCCN1C(=O)OCc1ccccc1)C(=O)OCC (stereo not drawn),.,10,.,.,.
Cc1ccc(SC(C)C(=O)Nc2cccnc2)cc1 (stereo not drawn),39,11,0.6,8,0.9
Oc1[nH]c(=S)sc1/C=C1\C(c2ccccc2)=Nc2ccccc21,.,17,.,.,.
O=c1c2ccccc2nc(SCc2cccc(F)c2)n1C1CCCC1,.,9,.,.,.
SMILES,CYP2C19 inh,Measles CPE,CYP2C19 activ,CYP2C9 inh,CYP2C9 activ
COC(=O)Nc1ccc(S(=O)(=O)N2CCCC(C(=O)Nc3cccnc3)C2)cc1 (stereo not drawn),5,13,1,40,0.6
Cc1ccc(C(=O)N(CC(=O)NC2CCCCC2)c2ccccc2C)s1,46,4,0.5,62*,0.4
N#Cc1c(NCCCO)nc(-c2ccco2)c2c1CCCC2,61*,5,0.4,92*,0.1
Cc1cccc(-n2c(SCc3ccc(C#N)cc3)nnc2-c2c[nH]c3ccccc23)c1,.,8,.,.,.
S=C(NNc1ccnc2cc(Cl)ccc12)Nc1ccccc1Cl,.,19,.,.,.
N=c1c(S(=O)(=O)c2ccc(Cl)cc2)cc2c(=O)n3ccccc3nc2n1CCN1CCOCC1,40,5,0.6,59*,0.4
Cc1ccc(C2=NC(C)(C)NC2=O)cc1,84*,18,0.2,3,1
O=C(NCc1ccc(C(F)(F)F)cc1)C1CC(c2ccccc2[N+](=O)[O-])=NO1 (stereo not drawn),38,4,0.6,-77,1.8
O=C(CSc1nnnn1-c1ccc(Cl)cc1)Nc1cccnc1Cl,.,36,.,.,.
CC1CCCCC1NC(=O)/C(C#N)=C/c1ccc2c(c1)OCCO2 (stereo not drawn),.,14,.,.,.
Cc1ccc(N(C(=O)CCl)C(C(=O)NC2CCCCC2)c2cccnc2)cc1C (stereo not drawn),.,1,.,.,.
Cc1ccc(NC(=O)c2ccc(CSc3nnc(-c4ccncc4)n3C)cc2)cc1,22,2,0.8,66*,0.3
CCN(CC)C(=O)c1cc2cc(Br)ccc2oc1=O,14,8,0.9,-71,1.7
COc1ccc(CNC(=O)c2ccc3nccnc3c2)cc1,8,3,0.9,2,1
NC(=O)NC(c1ccccc1)c1cccc2ccccc12 (stereo not drawn),72*,18,0.3,-1,1
COc1nnc(-c2ccc(N3CCOCC3)c(NC(=O)c3ccccc3)c2)c2ccccc12,81*,6,0.2,70*,0.3
S=C(NCCC(c1ccccc1)c1ccccc1)Nc1cccc(Cl)c1,81*,9,0.2,81*,0.2
Cc1ccc(CCNC(=O)C2CCC(=O)N2Cc2cccnc2)cc1 (stereo not drawn),59*,4,0.4,40,0.6
COc1ccc(C(c2nnnn2CS(=O)(=O)c2ccc(C)cc2)N2CCN(c3ncccn3)CC2)cc1 (stereo not drawn),.,22,.,.,.
COc1ccc(CCN(Cc2nc(-c3ccccc3)no2)Cc2nc(-c3ccccc3)no2)cc1OC,54*,13,0.5,86*,0.1
c1ccc2c(Nc3nc(N4CCOCC4)c4ccccc4n3)cccc2c1,.,7,.,.,.
O=C(NCCCN1CCc2ccccc2C1)Nc1ccc(Cl)cc1,13,3,0.9,4,1
O=C(CN1C(=O)c2ccccc2C1=O)N1CCN(c2nnc(-c3ccccc3)c3ccccc23)CC1,-14,17,1.1,-4,1
CCCNC(=O)C1CCN(S(=O)(=O)c2ccc(-c3nn[nH]n3)cc2)CC1,41,11,0.6,83*,0.2
COc1cc(C)c(Cl)cc1S(=O)(=O)n1cnc(C)c1,97*,4,0,-105,2*
Cc1cccc(N/C(=N\S(=O)(=O)c2ccccc2)C(F)(F)F)c1,-11,6,1.1,56*,0.4
CCCCSC1=C(C#N)C(c2ccccc2C)CC(=O)N1 (stereo not drawn),42,8,0.6,29,0.7
Cc1n[nH]c(C)c1S(=O)(=O)N(CC(=O)Nc1ccc2c(c1)OCCO2)c1ccc(C(C)C)cc1,44,16,0.6,68*,0.3
O=C1c2ccccc2C(=O)N1CCSc1nnc(-c2ccco2)n1Cc1ccccc1,97*,20,0,65*,0.3
CCOc1ccccc1NC(=O)CSC1=C(C#N)C(c2ccco2)C(C(=O)Nc2nc3ccccc3s2)=C(C)N1 (stereo not drawn),.,8,.,.,.

# High-throughput results (PubChem BioAssay)
